Bioassay records as filed in PubChem.
Sampled rows, rich in hits. Any-hit rate of the full collection: about 1.2%.
RGS16-Gao HTS: modulators of RGS16 binding to Galphao, primary screen, biochemical, human proteins, multiplexed bead flow cytometry | Regulator of G-protein signaling 16 (Homo sapiens) + Guanine nucleotide-binding protein … | bead-based flow cytometry RGS16-Galphao binding, fluorescence; actives lie on both sides | binding response (% of control), % at 10 µM | hit rate 0.38% among 220,000 | AID 1441, 2008;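 also: Galphao activated by GDP with aluminum fluoride before binding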
Target sequence (O15492 whole entry, looked up): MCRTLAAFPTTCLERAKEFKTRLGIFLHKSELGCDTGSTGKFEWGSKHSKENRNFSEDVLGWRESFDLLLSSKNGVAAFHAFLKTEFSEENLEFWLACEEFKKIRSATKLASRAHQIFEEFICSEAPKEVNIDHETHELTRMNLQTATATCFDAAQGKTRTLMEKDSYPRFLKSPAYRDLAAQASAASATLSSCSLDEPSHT
Target sequence (P09471 whole entry, looked up): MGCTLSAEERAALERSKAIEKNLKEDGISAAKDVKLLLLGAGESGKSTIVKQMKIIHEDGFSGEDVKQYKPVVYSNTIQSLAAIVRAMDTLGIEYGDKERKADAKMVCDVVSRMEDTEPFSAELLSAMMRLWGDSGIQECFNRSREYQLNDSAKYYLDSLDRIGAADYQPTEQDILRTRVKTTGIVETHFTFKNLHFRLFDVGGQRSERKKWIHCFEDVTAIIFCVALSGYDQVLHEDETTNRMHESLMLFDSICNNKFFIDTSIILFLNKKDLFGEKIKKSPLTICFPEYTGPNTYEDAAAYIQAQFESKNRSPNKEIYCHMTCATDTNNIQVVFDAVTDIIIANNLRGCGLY
GSH fluor: compound fluorescence on glutathione beads, profiling panel, artefact control, biophysical, 488/530 nm, flow cytometry. GSH beads flow cytometry, compound fluorescence 488/530 nm; hits give high values. fluorescence (KMESF) at 10 µM. hit rate 0.25% among 190,000. AID 1776, 2009; in the data active = fluorescence above about 89;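 also: glutathione beads carrying GST-tagged Bcl family fusion proteins plus one bare bead set; values are compound well signal with DMSO vehicle wells as background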
RGS8-Gao: RGS8-Galphao binding modulators, primary screen, biochemical, multiplexed bead flow cytometry; Guanine nucleotide-binding protein G(o) subunit alpha (Homo sapiens), P09471; actives lie on both sides; response (percent of control binding), % at 10 µM; hit rate 0.34% among 220,000; AID 1423, 2008; in the data active = response below about 60% or above about 140%; inactive = in between;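 also: Galphao activated as the GDP aluminium fluoride complex binding bead-coupled RGS8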
RGS4-Gao reg: modulators of RGS4 binding to Galphao, primary screen, biochemical, multiplexed bead flow cytometry; Guanine nucleotide-binding protein G(o) subunit alpha (Homo sapiens), P09471; actives lie on both sides; binding response (% of control), % at 10 µM; hit rate 0.33% among 220,000; AID 1415, 2008; in the data active = binding response below about 49% or above about 150%; inactive = in between;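 also: fluorescent Galphao activated with aluminum fluoride binding bead-coupled RGS4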
Avidin fluor: green autofluorescence of compounds with avidin beads – biophysical, 488/530 nm, flow cytometry, artefact control, profiling panel. compound fluorescence 488/530 nm; hits give high values. fluorescence (KMESF) at 10 µM. hit rate 0.38% among 220,000. AID 1775, 2009; in the data active = fluorescence above about 47
RGS7-Gao: RGS7-Galphao binding modulators, primary screen, biochemical, multiplexed bead flow cytometry | Guanine nucleotide-binding protein G(o) subunit alpha (Homo sapiens), P09471 | binding response (% of control), % at 10 µM | AID 1439, 2008 | hit rate 0.35% among 220,000 | actives lie on both sides; in the data active = binding response below about 49% or above about 150%; inconclusive = no clear call, values can overlap the other calls; inactive = in between;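 also: fluorescent Galphao held in activated GDP-AlF4 state binding bead-coupled RGS7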
RGS4-Gao HTS: modulators of RGS–Galpha-o binding, primary screen, biochemical, multiplexed beads, flow cytometry, RGS4/7/8/16/19; shares compounds with RGS16-Gao HTS; multiplexed bead flow cytometry; RGS4–Galpha-o binding response, % at 10 µM; hit rate 99% among 1,600;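 also: fluorescently labeled Galpha-o bound to GDP with aluminium fluoride binding biotinylated RGS beads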
Biotin-avidin: disruption of biotin probe capture by avidin, counter-screen for RGS protein interaction modulators, biochemical, flow cytometry, bead-based. shares compounds with RGS16-Gao HTS. streptavidin beads, fluorescein-biotin binding. inhibition, % at 10 µM. 1,700 tested, under 10 active. AID 1783, 2009;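 active = inhibition above 50%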;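 also: median green fluorescence of gated singlet beads compared with DMSO control wells; 0% = DMSO wells and 100% = complete loss of bead fluorescence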
RGS8-Gao confirm: RGS8-Galphao binding modulators, confirmation, biochemical, multiplexed bead flow cytometry, single concentration; shares compounds with RGS16-Gao HTS; bead-based flow cytometry RGS8-Galphao binding, fluorescence; actives lie on both sides; binding response (% of control), % at 10 µM; hit rate 3% among 1,700; AID 1836, 2009; in the data active = binding response below about 72% or above about 130%; inactive = in between;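 also: Galphao activated as GDP AlF4 complex before binding bead RGS8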
RGS7-Gao confirm: RGS7-Galphao binding modulators, confirmation, biochemical, multiplexed bead flow cytometry, single concentration. shares compounds with RGS16-Gao HTS. bead-based flow cytometry RGS7-Galphao binding; actives lie on both sides. response (percent of control binding), % at 10 µM. hit rate 7.8% among 1,700; in the data active = response below about 75% or above about 130%; inactive = in between;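 also: fluorescent Galphao activated with GDP and aluminum fluoride binding bead-coupled RGS7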
RGS16-Gao single: modulators of RGS16-Galphao protein binding, confirmation, biochemical, single concentration, multiplexed bead flow cytometry; shares compounds with RGS16-Gao HTS; AID 1838, 2009; bead-based flow cytometry; actives lie on both sides; response (% of control binding), % at 10 µM; hit rate 4% among 1,700; in the data active = response below about 74% or above about 130%; inactive = in between;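 also: Galphao activated as the GDP aluminium fluoride complex binding bead-coupled RGS16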
RGS4-Gao confirm: modulators of RGS4-Galphao protein binding, confirmation, biochemical, single concentration, multiplexed bead flow cytometry | shares compounds with RGS16-Gao HTS | actives lie on both sides | binding response (% of control), % at 10 µM | hit rate 4% among 1,700; in the data active = binding response below about 74% or above about 130%; inactive = in between
RGS19-Gao conf: regulators of RGS19-Galphao binding, confirmation, biochemical, single point, multiplexed bead flow cytometry; AID 1841, 2009; shares compounds with RGS16-Gao HTS; bead-based flow cytometry RGS19-Galphao binding; actives lie on both sides; hit rate 5% among 1,700; response (percent of control binding), % at 10 µM; in the data active = response below about 50% or above about 160%; inactive = in between;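 also: 100% = no compound control and 0% = blank background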
Numbers without * were called inactive; [ ] = remark or other dose. Unless noted, no rule for the calls is given here.

`Cc1[nH]c2ccccc2c1C(=O)C(=O)N1CC2CC(C1)c1cccc(=O)n1C2` (stereo not drawn) gave RGS16-Gao HTS 108, GSH fluor 9, RGS8-Gao 105, RGS4-Gao reg 103, Avidin fluor 24 and RGS7-Gao 105.
Screening Cc1ccc(NP(=O)(Oc2ccccc2F)Oc2ccccc2F)cc1 returned RGS16-Gao HTS 98, GSH fluor 20, RGS8-Gao 97, RGS4-Gao reg 98, Avidin fluor 48* and RGS7-Gao 107.
Screening CC(=NCCN1CCOCC1)c1c(O)n(-c2ccccc2C)c(=O)[nH]c1=O returned RGS16-Gao HTS 3.0*, GSH fluor 12, RGS8-Gao 28*, RGS4-Gao reg -2.9* and RGS7-Gao 9.2*.
Screening C=CCn1c(O)c(C(CC)=NCCc2ccccc2)c(=O)[nH]c1=O returned RGS16-Gao HTS 98, GSH fluor 56, RGS8-Gao 98, RGS4-Gao reg 99, Avidin fluor 8 and RGS7-Gao 98.
C=CCn1c(O)c(/C=N/N2CCCCC2)c(=O)[nH]c1=O was read as RGS16-Gao HTS 109, RGS8-Gao 108, RGS4-Gao reg 110, Avidin fluor 5 and RGS7-Gao inconclusive.
`O=c1[nH]c(=S)n(C2CCCCC2)c(O)c1/C=N/N1CCOCC1` gave RGS16-Gao HTS 99, RGS8-Gao 100, RGS4-Gao reg 100, Avidin fluor 6 and RGS7-Gao inconclusive.
